High-throughput results as filed in PubChem BioAssay.
The list is not random: actives were taken first. Their share in the collection is about 1.7%.
GLP1R cytotox = qHTS of GLP-1 Receptor Inverse Agonists: Cytotox Screen. AID 624418, 2012. Potency, µM (titrated, usually from 38.3 µM), usual class: inhibitors. HEK293 cAMP-luciferase reporter cells, luminescence, 24 h. 0.13% of 410,000 active;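 also: loss of luciferase light is scored as toxicity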
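Here, cytotoxicity is scored as loss of luminescence. The MLSMR collection was tested on cells seeded in medium containing 10% Nu serum, with a 24 hr compound exposure preceded by 12 hours of culture.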
PTHR1 ag = qHTS for PTHR1 Agonists: Primary Screen; Parathyroid hormone/parathyroid hormone-related peptide receptor (Homo sapiens), Q03431; HEK293 GP2 PTHR1 cells, GloSensor cAMP luminescence, 1 h; Potency, µM (top dose mostly 115 µM), usual class: activators; 0.075% of 410,000 active; AID 743266, 2014; also: nearly all actives have a fitted effect of over 55% in size
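HEK-293-derived GP2 cells expressing PTHR1 and a GloSensor cAMP reporter, 3,000/well, plated overnight, given luciferin plus IBMX (each 0.5 mM as added) for 1 h at 37 °C, then compound for 1 h at 37 °C. Luminescence was read after 15 min at room temperature.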
GLP1R ag = qHTS of GLP-1 Receptor Agonists | Glucagon-like peptide 1 receptor (Homo sapiens), P43220 | HEK293 GLP-1R CRE-luciferase, luminescence, 4-6 h; cells express a hypersensitive GLP-1R form | Potency, µM (series often up to 45.6 µM), actives largely listed as activators | 0.007% of 380,000 active
Target sequence (P43220 whole entry, looked up): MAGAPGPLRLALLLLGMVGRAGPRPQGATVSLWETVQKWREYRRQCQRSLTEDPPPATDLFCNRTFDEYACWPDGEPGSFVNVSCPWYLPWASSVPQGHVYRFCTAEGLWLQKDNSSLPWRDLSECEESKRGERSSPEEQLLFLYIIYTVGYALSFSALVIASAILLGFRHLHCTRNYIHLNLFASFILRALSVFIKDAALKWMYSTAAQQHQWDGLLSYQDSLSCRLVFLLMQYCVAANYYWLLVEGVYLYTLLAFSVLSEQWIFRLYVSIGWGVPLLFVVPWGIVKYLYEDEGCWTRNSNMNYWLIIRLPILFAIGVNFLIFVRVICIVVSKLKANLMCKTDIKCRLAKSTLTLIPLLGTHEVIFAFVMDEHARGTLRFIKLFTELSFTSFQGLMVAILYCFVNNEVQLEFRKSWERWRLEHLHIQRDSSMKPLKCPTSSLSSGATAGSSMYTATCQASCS
RGS4 inhibitor = Inhibitors of Regulator of G Protein Signaling (RGS) 4: qHTS | Potency, µM (series often up to 114 µM), actives largely listed as inhibitors | Transcreener GDP fluorescence polarization, RGS4-accelerated GTP hydrolysis | Regulator of G-protein signaling 4 (Homo sapiens), P49798 | 0.039% of 390,000 active; also: nearly all actives have a fitted effect of over 75% in size
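MLSMR compounds (23 nl, pin-transferred) preincubated 10 min at room temperature with a 500nM (2x) first reagent, then RGS4 at 900nM (2x) plus Transcreener GDP mix added; fluorescence polarization (620/688 nm) read before and after 90 min at 30 °C.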
GLP1R inv ag = qHTS of GLP-1 Receptor Inverse Agonists (Inhibition Mode); Potency, µM (highest dose often 38.3 µM), hits mostly inhibitors; 1.6% of 410,000 active; AID 624417, 2012; Glucagon-like peptide 1 receptor (Homo sapiens), P43220; HEK293 GLP-1R CRE-luciferase, luminescence, 24 h; GLP-1R form is constitutively active; also: nearly all actives have a fitted effect of over 55% in size
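Assay principle: reduced luminescence from a cAMP-responsive reporter in HEK293 cells co-expressing a constitutively active GLP-1R. Conditions: 24 hr compound incubation, 37 deg C, 5% CO2.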
Hits are given with their value; n = inactive; u = inconclusive; x = no result shown; [ ] = dose if it differs, or a comment. Calls follow the shape of the dose curve; as a rule, active = well fitted curve in the direction sought with a large enough effect; inconclusive = small, poorly fitted or top-dose-only effect, or another doubt; inactive = no such curve, though single readings can be large; an effect the other way counts as inactive or inconclusive.

SMILES	GLP1R cytotox	PTHR1 ag	GLP1R ag	RGS4 inhibitor	GLP1R inv ag
CCOc1ccc(CC(=O)Nc2c(C(=O)c3ccccc3)oc3ccc(OC)cc23)cc1OCC	n	n	n	n	n
CC(C)(C)C1CCC(=NNc2nc3ccccc3[nH]2)CC1 (stereo not given)	n	n	n	n	u
CN(CC(=O)Nc1ccc(F)cc1)C(=O)Cn1cnc2ccc(Cl)cc2c1=O	n	n	n	n	n
Cc1c(Cl)cccc1Nc1nc(NCCO)c2ccccc2n1	u	n	n	n	2.5µM
Cc1nn(CCCC(=O)Nc2cccc(F)c2)c(=O)c2c1sc1ccccc12	n	n	x	n	n
Cc1ccc(-c2nnc(SCC(N)=O)nc2-c2ccc(C)cc2)cc1	n	n	n	n	n
COc1cccc(NC(=O)C2C3C=CC4(O3)C2C(=O)N(CCCN2CCCC(C)C2)C4C(=O)NC2CCCCC2C)c1 (stereo not given)	n	n	n	n	u
Cc1ccc(CN(Cc2ccco2)C(=O)c2ccc(Cl)cc2Cl)cc1	n	n	x	n	12.6µM
CCOC(=O)c1c(C)[nH]c(C)c1C(=O)COC(=O)c1cccnc1SC	n	n	n	n	n
O=C(CSc1nc2c([nH]c3ccccc32)c(=O)n1-c1cccc(Cl)c1)NCC1CCCO1 (stereo not given)	n	n	n	n	n
O=C(CCl)N(Cc1ccccc1)c1ccccc1	u	n	n	n[11.4 µM]	u
CCOC(=O)c1cnc2ccc(OCC)cc2c1N1CCN(c2ccccc2)CC1	n	n	n	n	8.91µM
O=C(O)c1cc(-c2ccc(C(F)(F)F)cc2)nc2n[nH]c(-c3ccccc3)c12	n	n	x	n	n
Cc1ccc(C(OCC(O)CNCc2ccc(F)cc2)c2ccccc2)cc1 (stereo not given)	u	n	n	n	5.62µM
Cc1cc2cc(CCNC(=O)C(C)C)c(=O)[nH]c2cc1C	n	n	n	n	n
CCCCCCCC1=NN(c2ccc(S(=O)(=O)O)cc2)C(=O)C1N=O (stereo not given)	n	n	n	x	n
CC(C)c1ccc(NC(=O)C2CCCN2S(=O)(=O)c2ccc3nc(-c4ccccc4)[nH]c3c2)cc1 (stereo not given)	n	n	x	n	8.9µM
COc1ccc(C(C)C)cc1S(=O)(=O)N1CCN(c2ccccc2)CC1	n	n	n	n	8.9µM
CN(C(=S)Oc1ccc(C(=O)Nc2ccccc2)cc1)c1ccccc1	n	n	n	n	8.9µM
COc1ccc(/C=N\NC(=O)c2ccccc2F)cc1COc1ccc(F)cc1F	u	n	u	n	u
CN(C)CCN(C(=O)c1cccc2ccccc12)c1nc2cc3c(cc2s1)OCO3	n	n	n	n	10µM
Cc1cc(C)cc(-n2c(C)cc(/C=N/NC(=O)CN(c3c(C)cccc3C)S(C)(=O)=O)c2C)c1	n	n	n	n	u
O=C(c1cccs1)N1N=C(c2ccccc2)CC1c1ccccc1O (stereo not given)	n	n	n	n	8.9µM
NC(=O)c1ncn([C@@H]2O[C@H](CNCc3ccc(OCC(=O)Nc4nccs4)cc3)[C@@H](O)[C@H]2O)n1	n	n	n	n	n
O=C(c1ccc(OC2CCN(Cc3ccccc3C(F)(F)F)CC2)cc1)N1CCCCC1	u	n	n	n	5µM
SMILES	GLP1R cytotox	PTHR1 ag	GLP1R ag	RGS4 inhibitor	GLP1R inv ag
Cc1cccc(C2c3[nH]c4ccccc4c3CCN2C(=O)Cc2nc(-c3ccccc3)n[nH]2)n1 (stereo not given)	n	n	n	n	11µM
COC(=O)c1scc(-c2ccc(C)cc2)c1S(=O)(=O)Nc1cc(Cl)ccc1C	n	n	x	n	u
COc1ccc(NC(=O)CSc2ccc(-c3cccs3)nn2)cc1	n	n	x	n	n
Oc1c(Br)cc(Br)cc1/C=N/NC(=S)N[C@H]1CC2C=CC1C2 (stereo not given in full)	n	n	n	u	3.5µM
CCc1cccc(NS(=O)(=O)c2ccc3c(c2)NC(=O)C(C)S3)c1 (stereo not given)	n	n	n	n	11µM
CCc1nc2ccc(C(=O)NCCc3c[nH]c4ccccc34)cn2c1N(C=O)CCC(C)C	u	n	n	x	5.62µM
CCOC(=O)c1c(C)sc(-c2c(-c3ccc4c(c3)OCCO4)[nH]c3c2c(=O)n(C)c(=O)n3C)c1O	n	n	x	n	n
C[C@@H]1CN([C@@H](C)CO)C(=O)c2cc(NC(=O)C3CCCCC3)ccc2O[C@@H](C)CCCCO[C@@H]1CN(C)Cc1ccncc1	n	n	n	x	n
Cc1nc2nc(CNC(=O)c3cccc(F)c3)nn2c(C)c1CCC(=O)Nc1cccc(Cl)c1	n	n	x	n	n
Cc1cccc2nc(-c3ccco3)c(Nc3ccc4c(c3)OCO4)n12	n	n	n	n	8.91µM
CCc1ccc2oc(C(=O)N(Cc3cccc(Cl)c3)Cc3ccco3)c(C)c2c1	n	n	x	n	8.91µM
O=C(O)CN(CCc1ccccc1)S(=O)(=O)c1ccccc1	n	n	n	n	n
Cc1ccc(-c2noc(CN(C(=O)CCCCCN3C(=O)c4ccccc4C3=O)C(C)C)n2)cc1	n	n	n	n	6.3µM
COc1ccc(Cn2c(O)c(C=Nc3ccc(O)cc3)c3ccccc3c2=O)cc1	n	n	n	n	8.9µM
O=C(CCCCn1c(=O)[nH]c2ccccc2c1=O)N1CCN(c2cccc(C(F)(F)F)c2)CC1	u	n	n	n	10µM
CCN(CC)C(C(=O)Nc1ccc(C(C)C)cc1)c1ccc2c(c1)OCO2 (stereo not given)	u	n	n	n	7.08µM
CC(C)c1ccc(NC(=O)C(c2ccc3c(c2)OCO3)N2CCN(C(=O)c3ccco3)CC2)cc1 (stereo not given)	n	n	n	n	10µM
CCOc1cccc2sc(N(CCCN(C)C)C(=O)c3ccc(S(=O)(=O)N(CC)Cc4ccccc4)cc3)nc12	u	n	n	n	4µM
